# Screening results as filed in PubChem.
# USP17 inh – human USP17-like deubiquitinase inhibition | A8MUK1 | purified USP17, Ub-rhodamine cleavage fluorescence, 3 h | inhibition, % at 50 µM | 47,000 tested, 6.5% active | AID 1645855
# USP10 block – blocks human USP10 ubiquitin-rhodamine cleavage; 47,000 tested, 1.1% active; purified USP10, Ub-rhodamine fluorescence, 60 min; inhibition, % at 20 µM
# USP28 block – inhibitors of human USP28 deubiquitinase; 47,000 tested, 3% active; inhibition, % at 25 µM; purified USP28, Ub-rhodamine cleavage fluorescence, 30 min
# USP8 block – blocks human USP8 ubiquitin-rhodamine cleavage. purified USP8, Ub-rhodamine cleavage fluorescence, 30 min. inhibition, % at 20 µM. 47,000 tested, 4.2% active. AID 1645853
# USP7 block – blocks human USP7 ubiquitin-rhodamine cleavage; Q93009; purified USP7, Ub-rhodamine cleavage fluorescence; inhibition, % at 20 µM; 47,000 tested, 0.3% active; AID 1645854
# USP30 block – human USP30 deubiquitinase inhibition. Q70CQ3. purified USP30, Ub-rhodamine cleavage fluorescence. inhibition, % at 25 µM. 47,000 tested, 5.3% active
# Target sequence (Q70CQ3 whole entry, looked up): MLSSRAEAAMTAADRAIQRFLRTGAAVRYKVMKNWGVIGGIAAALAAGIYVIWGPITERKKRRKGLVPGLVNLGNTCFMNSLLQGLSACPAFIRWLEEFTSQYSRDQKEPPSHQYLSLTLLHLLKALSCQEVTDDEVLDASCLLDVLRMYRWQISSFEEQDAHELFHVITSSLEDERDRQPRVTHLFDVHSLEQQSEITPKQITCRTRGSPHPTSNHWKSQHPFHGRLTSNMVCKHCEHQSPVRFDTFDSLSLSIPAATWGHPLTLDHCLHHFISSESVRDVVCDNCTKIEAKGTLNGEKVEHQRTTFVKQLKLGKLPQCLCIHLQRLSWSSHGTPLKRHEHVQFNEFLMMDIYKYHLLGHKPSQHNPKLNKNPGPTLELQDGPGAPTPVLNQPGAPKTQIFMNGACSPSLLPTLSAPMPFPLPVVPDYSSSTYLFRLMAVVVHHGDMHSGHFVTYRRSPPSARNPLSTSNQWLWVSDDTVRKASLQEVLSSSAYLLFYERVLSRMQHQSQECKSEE
# * marks the source's active call; other numbers are inactive results; i = inactive; . = no result given. Shown are actives, neighbours in structure and some others; about 13% of the full set was active somewhere. Cut-off read from the data, not from the text of the source: active = inhibition above about 30%; inactive = the rest.
SMILES,USP17 inh,USP10 block,USP28 block,USP8 block,USP7 block,USP30 block
Cn1c(=O)c2c(ncn2CCOc2ccc(Br)cc2)n(C)c1=O,13,0,16,2,1,22
COc1cc(NC(=O)c2ccc(OCc3ccccc3)cc2)ccc1NC(=O)c1ccco1,-12,-8,18,-34,-6,-71
CN1CCCc2cc(C(CNC(=O)c3ccccc3)N3CCCCC3)ccc21 (centres undefined),-61,-6,-56,-33,-10,-221
Cn1cc(CN[C@H]2[C@H](O)[C@H](O)C[C@@H]2c2ccccc2)cn1,1,1,1,6,1,1
O=C(COc1coc(CN2CCc3ccccc3C2)cc1=O)Nc1cccc(F)c1,25,6,19,30*,5,-7
COc1ccc(NC(=O)Cn2c(=O)n(CCCC(=O)NC3CCCC3)c(=O)c3cc(Cl)ccc32)c(OC)c1,22,31*,0,7,9,31*
COCc1cc(C)nc2sc3c(c12)NCN(c1ccc(C)c(Cl)c1)C3=O,19,1,0,0,-40,6
COc1ccc(-c2cc3c(=O)n(CC(=O)NCCCN4CCCC4=O)ncn3n2)cc1,13,-2,5,17,-5,26
Cc1cc(F)ccc1NC(=O)COc1ccccc1-c1nnc(-c2ccccc2)o1,27,-3,-2,-1,-2,22
CCOc1ccc(NC(=O)CSc2cc(=O)n(C)c3cc(Cl)ccc23)cc1,47*,0,2,0,2,18
COc1ccc(CCC(=O)Nc2ccc3c(c2)Sc2ncccc2C(=O)N3C)cc1,-8,-12,55*,-17,-3,-70
O=C(CCn1c(=O)c2ccccc2n(Cc2cccc([N+](=O)[O-])c2)c1=O)N1CC=C(c2ccccc2)CC1,8,16,18,-1,3,39*
COc1ccccc1CC(NC(C)=O)C(=O)NC1CCN(C(=O)c2cnccn2)CC1 (centres undefined),9,0,3,1,5,16
Cc1cc(C(=O)N2CCc3nc(NC(=O)NC4CCCC4)sc3C2)no1,0,-4,-10,-13,-5,-67
COc1cccc(S(=O)(=O)N2CCCn3c(nc4ccccc43)C2)c1,8,-1,3,9,0,20
CC1CCCCN1CCCNC(=O)c1ccc(N2CCc3ccccc32)s1 (centres undefined),28,-3,56*,11,3,24
Fc1ccc(Nc2ncnc3c(-c4ccccc4)noc23)cc1,44*,5,6,6,4,46*
Cc1cn2nnc(C(=O)Nc3ccc(Cl)c(Cl)c3)c2c(=O)[nH]1,3,14,-9,97*,10,-17
Cc1cccnc1Nc1nccnc1C1CCN(C(=O)c2ccn[nH]2)CC1,2,0,10,-54,3,23
COC(=O)c1ccc(CSc2nnc(CNC(=O)COc3ccc(Cl)cc3)o2)o1,-15,0,-7,-8,-4,-10
Cc1nnc(NC(=O)c2cn(-c3ccc(Br)cc3)nn2)s1,19,3,0,-85,1,34*
CCOc1ccc(NC(=O)Cn2c(-c3ccccc3)cc(C(C)=O)c2C)cc1,.,22,11,36*,8,37*
CCOc1ccccc1NC(=O)c1cc(-c2ccncc2)n[nH]1,-21,1,.,0,4,.
CCc1nnc(C2(c3cccc(F)c3)CCOCC2)o1,-4,4,-6,7,-2,-4
O=C(C[C@@H]1CCN2C[C@@H]1CCCOc1ccccc1CN(C(=O)Nc1ccccc1)CC2=O)N1CCOCC1,75*,-5,74*,-12,-17,79*
SMILES,USP17 inh,USP10 block,USP28 block,USP8 block,USP7 block,USP30 block
COc1cnc(CSc2ncccn2)cc1OCC(=O)Nc1ccc(C)cc1C,8,0,-13,-52,-3,9
Cc1ccc2nc(CNc3ccc(F)cc3C)cc(=O)n2c1,85*,23,52*,93*,-19,26
Cc1ccccc1NC(=O)Cn1c(C)ncc(-c2nc(-c3ccccc3)cs2)c1=O,-119,-10,-173,-56,-31,i
COc1ccc(NC(=O)c2nnn(-c3ccccc3)c2C)cc1Cl,10,4,7,0,-2,-4
Cn1c(C(=O)N(Cc2ccc3c(c2)OCO3)C2CCCCC2)cc(=O)n(C)c1=O,-9,0,-11,-2,-4,-7
O=C(Nc1ccc2n[nH]nc2c1)c1ccc(Cl)c(Cl)c1,51*,8,17,0,2,53*
Cc1c(C(=O)NCc2ccco2)oc2c1/C(=N\O)CCC2,31*,10,15,8,3,3
COc1ccc(C(=O)NC(Cc2ccccc2)c2nc3ccccc3[nH]2)c(OC)c1 (centres undefined),71*,18,28,95*,-5,1
Cc1cc(O)c2c(C)c(CC(=O)N[C@@H](Cc3c[nH]c4ccccc34)C(=O)O)c(=O)oc2c1,10,3,0,12,7,15
Cc1nc(C2CCCN2C(=O)c2ccnn2C)nc2c1CC(=O)N2Cc1ccc(F)cc1 (centres undefined),-3,-6,-45,40*,-8,-202
Cc1ccc2nc3c(cc2c1)CN(Cc1ccccc1F)C(=O)O3,3,2,-10,24,5,-2
CCNC(=O)N1C2CCC(O)(CC2)C1CN1CCOCC1 (centres undefined),1,-6,4,6,0,-13
O=C1CC2C3CCC(=O)c4c(O)ccc(c43)C2(O)c2cccc(O)c21 (centres undefined),47*,10,37*,35*,-26,0
Cc1cccc(-c2cc(C(=O)Nc3ccccc3F)[nH]n2)c1O,90*,13,36*,24,11,58*
Cc1cc(NC(=O)Cn2c(C)cc(-c3nnc(C4CC4)o3)c2C)ccc1F,35*,-2,30,0,-2,44*
O=C(Nc1cccc2ccccc12)N1CCC(c2nc3c(nnn3Cc3ccc(F)cc3)c(=O)[nH]2)CC1,91*,18,38*,97*,3,36*
CCc1ccc2nc(NC(=O)C34CCC(=O)N3CCS4)sc2c1 (centres undefined),0,-2,1,2,1,-30
CC(C)(C)c1cnc(CN2CCOC(Cn3cncn3)C2)o1 (centres undefined),-43,-3,-31,-22,-11,-131
COc1ccc(C(NC(=O)COc2ccc(C)cc2)c2ccc(OC)c(OC)c2)cc1OC,.,-4,-7,-16,0,-18
Cc1ccc(CCNC(=O)c2cc(Nc3ccccc3)nc3ccccc23)cc1,9,1,-9,-11,-3,-35
CC1Oc2ccc(NC(=O)c3cccc(NC(=O)c4cccs4)c3)cc2NC1=O (centres undefined),38*,2,1,-16,4,-4
